hiPSC survival: enhancers of single-cell hiPSC survival, primary screen, ATPlite luminescence; 100% = ROCK inhibitor wells, 0% = DMSO; survival enhancement, % at 20 µM; actives 0.044% (n = 360,000); AID 602274, 2012; in the data active = survival enhancement above about 18%;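 also: cells exposed to compounds for 16 hours before the ATP read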
HIF-2a block: HIF-2a reporter inhibitors, primary screen, luminescence, 786-0 RCC cells. 786-0 RCC cells HIF-2a reporter, luciferase luminescence, overnight. inhibition, % at 18.8 µM. actives 0.72% (n = 360,000);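 active = inhibition of the luminescence signal of 40% or more relative to plate controls, in a single-dose primary screen at 18.75 µM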
CF NFkB inh: inhibitors of PAF-induced NF-kB signaling, primary screen, cell-based, GFP fluorescence, uHTS | inhibition, % at 5 µM | KKLEB NF-kB-GFP reporter, GFP fluorescence overnight | AID 588850, 2011 | actives 0.86% (n = 360,000);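 active = at least 50% inhibition at 5 µM, scaled per plate between neutral and stimulator controls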;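 also: PAF is a Pseudomonas aeruginosa culture filtrate used as stimulus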
PPC-1+TRAIL kill: compounds killing PPC-1 cancer cells with TRAIL present, primary screen, TRAIL potentiator project, ATPLite luminescence, uHTS. PPC-1 cells + TRAIL, ATPLite viability luminescence. cell killing (% activity), % at 4 µM or 5 µM. actives 0.41% (n = 220,000). AID 1443, 2008;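 active = cell killing above 50% in the first pass at 4 µM, then a duplicate retest at 5 µM averaging 50% or more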
KKLEB cytotox: cytotoxicity in KKLEB CF airway cells, primary screen, cytotoxicity control for CF NF-kB inhibitor project, cell-based, uHTS, fluorescence assay plates | activity change (cytotoxicity), % at 5 µM | actives 0.36% (n = 360,000) | KKLEB CF airway cells viability, ATPlite luminescence, overnight; active compounds read low; cells stimulated with P. aeruginosa culture filtrate;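 active = corrected activity change at or below -50% at 5 µM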
TRAIL sens C8: viability loss with TRAIL in NB7+C8 cells, primary screen, TRAIL sensitizer project, cell-based, ATPlite luminescence; actives 1% (n = 360,000); inhibition (viability loss, TRAIL sensitization), % at 10 µM;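 active = compounds causing at least 50% loss of cell viability in the single-dose screen, relative to plate controls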
Numbers stand for hits; i = inactive; nt = no result given. Rows were chosen to be rich in hits. Some 2.2% of all compounds tested hit in one or more screens of this group.

SMILES	hiPSC survival	HIF-2a block	CF NFkB inh	PPC-1+TRAIL kill	KKLEB cytotox	TRAIL sens C8
c1ccc(-c2nnc3sc(CN4CCC5(CC4)OCCO5)cn23)cc1	i	i	i	i	i	65
OC1(c2nc3ccccc3[nH]2)CCCCC1	i	i	i	nt	i	i
CN(C)c1ccc(/C=N/Nc2cccc(C(=O)O)c2)cc1	i	i	i	nt	i	i
COc1cc(/C=C2\SC(=S)N(CCC(=O)N3CCCCC3)C2=O)cc(OC)c1OC	i	i	i	nt	i	i
Cc1c(O)ccc(/C=N/Nc2nc(-c3cccnc3)nc3ccccc23)c1O	i	i	61	i	i	i
CCCn1c(/C=C/c2ccccc2)nc2ccccc21	i	i	i	i	i	52.6
CC1CN(Cc2cc(=O)oc3cc(O)ccc23)CC(C)O1 (centres undefined)	i	i	i	nt	i	i
COc1ccc(-c2noc(-c3ccc4c(c3)OCO4)n2)cc1	i	i	i	i	i	45
CC(C)COc1ccc(C(=O)N2C(=O)c3ccc(N)cc3C2=O)cc1	i	i	i	i	i	i
O=c1cc(-c2ccccc2)nc2cc(-c3ccc(F)cc3)[nH]n12	i	i	i	nt	i	55.7
CCNC(=S)NNC(=O)c1ccccn1	i	i	i	i	i	i
CC(C)NC(=O)C1C(c2ccccc2)=Nc2ccccc2N1C(=O)c1cc(Cl)cc(Cl)c1 (centres undefined)	nt	i	nt	nt	nt	i
CC1=CN2C(=N)/C(=C/c3ccc([N+](=O)[O-])o3)C(=O)N=C2S1	i	67	51	i	i	i
Cc1ccc2nc(-c3ccc(SCC(=O)Nc4ccc5c(c4)OCCO5)nc3)[nH]c2c1	i	i	i	i	i	i
COc1cc(/C=N/N2CCN(Cc3ccccc3)CC2)cc(OC)c1OC(C)=O	i	i	i	nt	i	i
O=C(O)CCCCCN1C(=O)/C(=C\c2cn(-c3ccccc3)nc2-c2cccs2)SC1=S	i	i	59	i	i	i
COC1=C(Br)C(=O)c2ncccc2C1=O	i	72	i	nt	i	i
Cc1ccc(C(=O)/C=C/NCc2ccc(F)cc2)cc1	i	i	i	i	i	i
CC(C)c1ccc(OCc2cccc(C(=O)N/N=C/c3cccnc3)c2)cc1	i	i	i	64.0	i	52.9
Cc1ccc(C(=O)NCCc2ccccc2)cc1	i	54	i	nt	i	64
CCn1cc(Cl)c(C(=O)Nc2ccc3c(c2)OCCO3)n1	i	i	i	i	i	52
Cc1oc2c(Cl)c(Cl)c(O)c(CN(C)C)c2c1C(=O)c1ccc(Cl)cc1	i	i	50.7	nt	i	i
Clc1ccc(-c2nnc(-c3ccccc3)o2)c(Cl)c1	i	i	i	i	i	70
COc1ccc(CCN2C(=O)CSC2=S)cc1OC	i	61	i	nt	i	i
COc1cc(C(=O)N/C(=C/c2ccc(F)cc2)C(=O)NC(C(=O)O)c2ccccc2)cc(OC)c1OC (centres undefined)	i	i	i	nt	i	i
SMILES	hiPSC survival	HIF-2a block	CF NFkB inh	PPC-1+TRAIL kill	KKLEB cytotox	TRAIL sens C8
CN1CCCN=C1COC(=O)C(O)(c1ccccc1)C1CCCCC1 (centres undefined)	i	i	i	i	-64	i
O=C(/C=C/c1ccco1)Nc1ccccc1C(=O)O	i	i	i	i	i	48
CCOC1=C2[C@@H](CN(S(=O)(=O)c3ccc(C)cc3)[C@H]2c2ccccc2)[C@H]2C(=O)N(Cc3ccccc3)C(=O)[C@H]2C1	i	i	i	nt	i	i
COc1ccc(-c2nn(-c3ccccc3)cc2/C=C/C(=O)OCC(=O)Nc2ccccc2C#N)cc1	i	i	66.6	i	-70.1	i
CCC1C/C(=C\c2cccnc2)C(=O)/C(=C/c2cccnc2)C1 (centres undefined)	i	92	93	i	-66	i
CN(C(=O)c1ccco1)c1nc2c(s1)CCCC2	i	i	i	i	i	59.4
